Source: PubChem BioAssay (EPA / NIEHS)
Values joined by “and” are separate entries in the source; they are usually repeats but may differ in a detail not shown here. Equal entries are not always repeated. Active and inactive are the calls of the source. Rule for the calls: active = hit-call score of the fitted dose curve at least 0.9, where 1 is the maximum; inactive = score below 0.9.

These molecules were tested on BCL2L11 (gene 10018) (assay: LTEA_HepaRG_BCL2L11: Life Technologies and Expression Analysis (LTEA) Assay for Bcl-2 (BCL2L11) gene using HepaRG (AID 2283473)). Settings: mRNA level, 48 h; actives raise or lower the signal.
Experimental: LTEA_HepaRG is a cell based, multiplexed-readout assay that uses HepaRG, a human liver cell line, with measurements taken at 48 hours after chemical dosing on a 96-well plate.LTEA_HepaRG_BCL2L11 is one of 102 assay component(s) measured in the LTEA HepaRG cell culture assay. It is a marker of Cell proliferation, survival, death.Data from the assay component LTEA_HepaRG_BCL2L11 was analyzed into 1 endpoint. This assay endpoint, LTEA_HepaRG_BCL2L11, was analyzed with bidirectional fitting relative to DMSO as the negative control and baseline of activity. Using a type of inducible reporter, measures of mRNA induction for gain or loss-of-signal activity can be used to understand regulation of transcription factor activity. To generalize the intended target to other relatable targets, this assay endpoint is annotated to the cell cycle intended target family, where the subfamily is Cell proliferation, survival, death.
A total of 1060 chemcials from the ToxCast library were tested in eight-point concentration-response experiments. Cell culture and cytotoxicity assays were conducted at Thermo Fisher Scientific's Custom Services facility (Madison, WI). A single lot of human HepaRG cells (Thermo Fisher Scientific, Frederick, MD) was used for the cell culture experiments. 96-well format collagen type I coated plates of human HepaRG cells were prepared using established methods. Briefly, cryopreserved HepaRG cells were thawed, plated at a density of approximately 100,000 cells/well in HepaRG Thaw, Plate, and General Purpose media (HPRG770, Thermo Fisher Scientific), and incubated for 48 hours. 0.5% DMSO was selected as vehicle control to balance the requisite need of DMSO in HepaRG cultures to maintain differentiation (for example, baseline metabolism, proportions of hepatocytes vs. cholangiocytes), while enabling further hepatic receptor pathway activation (for example, PXR and CAR) in response to chemical exposure. 48 hours after plating, the culture medium was replaced with HepaRG Serum-Free Incudtion Media. Cells were exposed to each test chemical in duplicate and maintained in CO2 incubators for another 48 hours. Chemical plates were thawed to room temperature and 200x concentrations of treatment groups were prepared. 8-point conentration-reponse curves were made with the highest exposure at 100 uM, followed by half-log dilutions, all in 0.5% DMSO. Each test plate contained variouse controls, induction positive controls (1mM phenobarbital), cytotoxicity positive controls ([…] aflatoxin B1), vehicle controls (0.5% DMSO), and total lysis controls (0.5% DMSO). Cell morphology images were taken using an Essen IncuCyte FLR automated microscope, with six 96-well plates imaged in about 24 minutes. Images were captured and exported and JPEG files. Spent culture media was transfered to black-well plates for the LDH assay, and remaining media was sorted at -80 C for later use. Cells were treated with RLT buffer and frozen until shipped for gene expression analysis. Total RNA was isolated from the cell suspension in 75 uL of Buffer RLT (Qiagen, Germantown, MD 20874) by Quintiles/Expression Analysis (Durham, NC) using a custom isolation procedure. Total RNA from each plate well was transferred to a preamplification plate. Fluidigm's 96.96 Dynamic ArrayTM (Fluidigm, Amsterdam, the Netherlands) technology was used for gene expression analyses by quantitative reverse transcription polymerase chain reaction (qRT-PCR, performed by Quintiles/Expression Analysis, Durham, NC)89. Standard TaqManTM Assays (Applied Biosystems/ThermoFisher Scientific, Foster City, CA) were used to assess the expression of 93 genes selected based on their selectivity and sensitivity to important hepatic receptors known to be modulated by environmental chemicals; importance in human hepatocyte functionality; and hepatotoxicity. […]

Structure (SMILES)	outcome	AC50
C=CCC1=C(C)C(OC(=O)C2C(C=C(C)C)C2(C)C)CC1=O (stereo not given)	inactive	
C=CC1(C)OC(=O)N(c2cc(Cl)cc(Cl)c2)C1=O (stereo not given)	inactive	
CC1=C(C(=O)Nc2ccccc2)SCCO1	inactive	
CCOC(=O)CC(SP(=S)(OC)OC)C(=O)OCC (stereo not given)	inactive	
CCOC(=O)C(Cl)Cc1cc(-n2nc(C)n(C(F)F)c2=O)c(F)cc1Cl (stereo not given)	inactive	
N#Cc1nn(-c2c(Cl)cc(C(F)(F)F)cc2Cl)c(N)c1S(=O)C(F)(F)F (stereo not given)	inactive	
CNC(=S)S	inactive	
CC(C)C1(C)N=C(c2nc3ccccc3cc2C(=O)O)NC1=O (stereo not given)	inactive	
Fc1ccc(Oc2ccnc3cc(Cl)cc(Cl)c23)cc1	inactive	
CCNc1nc(Cl)nc(NC(C)C)n1	inactive	
CCNc1nc(Cl)nc(NCC)n1	inactive	
COC(=O)N(OC)c1ccccc1COc1ccn(-c2ccc(Cl)cc2)n1		20.5 µM (active)
COP(=S)(OC)Oc1nc(Cl)c(Cl)cc1Cl	inactive	
CC(C)(C)c1ccc(CSc2cnn(C(C)(C)C)c(=O)c2Cl)cc1		1.93 µM (active)
N#Cc1cc(Br)c(O)c(Br)c1		10.4 µM (active)
COC(=O)c1ccccc1C(=O)OC	inactive	
CN(C)C(=S)SSC(=S)N(C)C	inactive	
CO/C=C(/C(=O)OC)c1ccccc1Oc1cc(Oc2ccccc2C#N)ncn1		84.5 µM (active) and 73.8 µM (active) and 84.6 µM (active)
CC(C)Oc1cc(-n2nc(C(C)(C)C)oc2=O)c(Cl)cc1Cl	inactive	
COc1ccc(C(c2ccc(OC)cc2)C(Cl)(Cl)Cl)cc1	inactive	

Structure (SMILES)	outcome	AC50
O=C(O)c1nc(Cl)ccc1Cl	inactive	
N#CC(CCc1ccc(Cl)cc1)(Cn1cncn1)c1ccccc1 (stereo not given)	inactive	
C#CCOS(=O)OC1CCCCC1Oc1ccc(C(C)(C)C)cc1 (stereo not given)	inactive	
O=C(O)COc1nc(Cl)c(Cl)cc1Cl	inactive	
COP(N)(=O)SC (stereo not given)	inactive	
Cc1c(F)c(F)c(COC(=O)C2C(/C=C(\Cl)C(F)(F)F)C2(C)C)c(F)c1F (stereo not given)	inactive	
C=CCC1=C(C)[C@@H](OC(=O)[C@@H]2[C@@H](C=C(C)C)C2(C)C)CC1=O	inactive	
CC1COC(Cn2cncn2)(c2ccc(Oc3ccc(Cl)cc3)cc2Cl)O1 (stereo not given)	inactive	
CCCCNC(=O)n1c(NC(=O)OC)nc2ccccc21	inactive	
CNC(=O)ON=CC(C)(C)SC	inactive	
CC(Oc1ccc(Cl)cc1Cl)C(=O)O (stereo not given)	inactive	
CCOP(=S)(OCC)SCn1c(=O)oc2cc(Cl)ccc21	inactive	
CCCCNC(=O)OCC#CI	inactive	
COc1cnc(OC)n2nc(NS(=O)(=O)c3c(OCC(F)F)cccc3C(F)(F)F)nc12	inactive	
COc1nc(NC(C)C)nc(NC(C)C)n1	inactive	
CCCC1COC(Cn2cncn2)(c2ccc(Cl)cc2Cl)O1 (stereo not given)	inactive	
O=C(Nc1ccccc1)Nc1ccnc(Cl)c1	inactive	
OC(c1ccc(Cl)cc1)(c1cncnc1)c1ccccc1Cl (stereo not given)	inactive	
Oc1ccccc1-c1ccccc1	inactive	
CS/C(C)=N/OC(=O)N(C)SN(C)C(=O)O/N=C(\C)SC	inactive	
